According to PubChem BioAssay (NCI):
This is part of a sample that, as a whole, favours compounds with a hit. Of some 83,000 tested, about 20% had one in any assay.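 Values shown are percent growth following 48 h exposure of cells in 96-well plates to a single concentration of compound; below 10 was considered active.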 The source made the active and inactive calls.

Key:
Experiment in all cases: NCI-60 one-dose screen, 48 h (100 = growth as untreated, 0 = no growth, -100 = all killed)
Settings in all cases: 10 µM
SR leukemia = system: SR leukemia
RPMI-8226 leukemia = system: RPMI-8226 leukemia
OVCAR-8 ovarian = system: OVCAR-8 ovarian
OVCAR-5 ovarian = system: OVCAR-5 ovarian
OVCAR-4 ovarian = system: OVCAR-4 ovarian
SK-OV-3 ovarian = system: SK-OV-3 ovarian
IGROV1 ovarian = system: IGROV1 ovarian
OVCAR-3 ovarian = system: OVCAR-3 ovarian
HS 578T breast = system: HS 578T breast
NCI/ADR-RES ovarian = system: NCI/ADR-RES ovarian
T-47D breast = system: T-47D breast
BT-549 breast = system: BT-549 breast
MDA-MB-435 melanoma = system: MDA-MB-435 melanoma
SW-620 colon = system: SW-620 colon
MCF7 breast = system: MCF7 breast
HCT-116 colon = system: HCT-116 colon
HCC-2998 colon = system: HCC-2998 colon
KM12 colon = system: KM12 colon

SMILES	growth (SR leukemia)	growth (RPMI-8226 leukemia)	growth (OVCAR-8 ovarian)	growth (OVCAR-5 ovarian)	growth (OVCAR-4 ovarian)	growth (SK-OV-3 ovarian)	growth (IGROV1 ovarian)	growth (OVCAR-3 ovarian)	growth (HS 578T breast)	growth (NCI/ADR-RES ovarian)	growth (T-47D breast)	growth (BT-549 breast)	growth (MDA-MB-435 melanoma)	growth (SW-620 colon)	growth (MCF7 breast)	growth (HCT-116 colon)	growth (HCC-2998 colon)	growth (KM12 colon)
CCOC(=O)CC(S(=O)(=O)c1ccccc1)S(=O)(=O)c1ccccc1	89.1% (inactive)	97.4% (inactive)	103% (inactive)	109% (inactive)	94% (inactive)	112% (inactive)	107% (inactive)	63.1% (inactive)	105% (inactive)	104% (inactive)	88.1% (inactive)	110% (inactive)	107% (inactive)	8.23% (active)	101% (inactive)	102% (inactive)	109% (inactive)	97.1% (inactive)
CCOC(=O)c1cc(C(=O)c2cc(OC)cc(OC)c2)n2nc(C)ccc12	18.4% (inactive)	12.2% (inactive)	29.7% (inactive)	59.6% (inactive)	56.6% (inactive)	6.35% (active)	44.8% (inactive)	1.01% (active)	36.4% (inactive)	19.5% (inactive)	43.9% (inactive)	48.7% (inactive)	-16.2% (active)	17.8% (inactive)	20.8% (inactive)	25.2% (inactive)	54.1% (inactive)	29.4% (inactive)
c1ccc(CSc2ncccc2-c2nnc(SCCN3CCOCC3)o2)cc1	104% (inactive)	104% (inactive)	109% (inactive)	119% (inactive)	106% (inactive)	109% (inactive)	98.3% (inactive)	120% (inactive)	133% (inactive)	107% (inactive)	101% (inactive)	112% (inactive)	114% (inactive)	107% (inactive)	94.9% (inactive)	108% (inactive)	116% (inactive)	107% (inactive)
Cc1ccc(N=Nc2ccccc2)cc1	90.3% (inactive)	100% (inactive)	106% (inactive)	99.7% (inactive)	108% (inactive)	89.4% (inactive)	102% (inactive)	105% (inactive)	103% (inactive)	102% (inactive)	88.2% (inactive)	90% (inactive)	101% (inactive)	102% (inactive)	98.3% (inactive)	78.4% (inactive)	103% (inactive)	93.8% (inactive)
O=C(CI)OCC(COC(=O)CI)OC(=O)CI	-12.9% (active)	50.9% (inactive)	97.9% (inactive)	104% (inactive)	64% (inactive)	119% (inactive)	-57.1% (active)	72.2% (inactive)	97.4% (inactive)	95.6% (inactive)	35.4% (inactive)	74.6% (inactive)	91.5% (inactive)	27.5% (inactive)	56.1% (inactive)	56.3% (inactive)	102% (inactive)	102% (inactive)
C[C@]12CC[C@@H]3c4ccc(OS(=O)(=O)O)cc4CC[C@H]3[C@@H]1CC[C@@H]2NS(=O)(=O)c1ccc(-c2ccccc2)cc1	38.6% (inactive)	32.4% (inactive)	67.6% (inactive)	113% (inactive)	66.9% (inactive)	91.6% (inactive)	70.4% (inactive)	52.6% (inactive)	89.3% (inactive)	58.5% (inactive)	49.8% (inactive)	53.9% (inactive)	69.4% (inactive)	75.3% (inactive)	30.2% (inactive)	36.2% (inactive)	80.9% (inactive)	60.5% (inactive)
N#Cc1ccc(C(=O)CSc2nccc(Nc3ccc(C(=O)O)cc3)n2)cc1	106% (inactive)	108% (inactive)	106% (inactive)	102% (inactive)	115% (inactive)	106% (inactive)	102% (inactive)	110% (inactive)	98.7% (inactive)	108% (inactive)	110% (inactive)	103% (inactive)	104% (inactive)	104% (inactive)	91.3% (inactive)	108% (inactive)	100% (inactive)	105% (inactive)
CN1CCN(CC(=O)Nc2cccc(-n3cc(-c4ccncc4)c(-c4ccc(Cl)c(O)c4)n3)c2)CC1	5.84% (active)	15.9% (inactive)	57.2% (inactive)	68.2% (inactive)	59.8% (inactive)	55.9% (inactive)	57.5% (inactive)	12.8% (inactive)	38.2% (inactive)	42.2% (inactive)	61.3% (inactive)	36.6% (inactive)	-47.5% (active)	20.8% (inactive)	15.2% (inactive)	17.3% (inactive)	85.6% (inactive)	26.1% (inactive)
Cc1ccc(/C=C/C(=O)C(=O)/C=C/c2ccc(C)cc2)cc1	68% (inactive)	45.2% (inactive)	109% (inactive)	97.8% (inactive)	98.6% (inactive)	109% (inactive)	94.4% (inactive)	112% (inactive)	92.6% (inactive)	103% (inactive)	92.4% (inactive)	95.3% (inactive)	76.9% (inactive)	100% (inactive)	23.8% (inactive)	-36.8% (active)	110% (inactive)	93.8% (inactive)
C[C@@H](C[C@H](CCO)c1ccccc1)c1ccc2ccccc2c1	-41.4% (active)	-18.8% (active)	-39% (active)	-69% (active)	-81% (active)	23.8% (inactive)	-54.5% (active)	-88% (active)	-9.29% (active)	-60.5% (active)	-58.3% (active)	-86.1% (active)	-75.3% (active)	-26.5% (active)	-63% (active)	-94.3% (active)	-82.9% (active)	-42.3% (active)
COc1cc(C(=O)/C=C/c2c[nH]c3ccccc23)cc(OC)c1OC	14.3% (inactive)	10.3% (inactive)	15.9% (inactive)	55.7% (inactive)	49.4% (inactive)	17.7% (inactive)	27.7% (inactive)	-8.84% (active)	49.9% (inactive)	9.93% (active)	63.2% (inactive)	-9.31% (active)	7.59% (active)	37.3% (inactive)	12.5% (inactive)	12.2% (inactive)	19.6% (inactive)	11.5% (inactive)
COc1cc(-c2nn(-c3cccc(NC(=O)NCCNS(=O)(=O)c4ccc(Cl)cc4)c3)cc2-c2ccncc2)ccc1Cl	1.18% (active)	-2.02% (active)	8.88% (active)	27.9% (inactive)	33.3% (inactive)	19.3% (inactive)	25.2% (inactive)	2.8% (active)	18.8% (inactive)	71% (inactive)	23.8% (inactive)	-11.6% (active)	2.25% (active)	18.9% (inactive)	4.85% (active)	0.871% (active)	-9.49% (active)	7.63% (active)
CCN(CC)CC(=O)N(CC)c1ccc(C)c(Cl)c1	82.3% (inactive)	97.2% (inactive)	94.4% (inactive)	104% (inactive)	107% (inactive)	93.1% (inactive)	101% (inactive)	102% (inactive)	100% (inactive)	102% (inactive)	90.3% (inactive)	98.1% (inactive)	103% (inactive)	97.3% (inactive)	98.6% (inactive)	98.7% (inactive)	102% (inactive)	97.9% (inactive)
COc1ccc(/C=C/C(=O)C(=O)/C=C/c2ccc(OC)c(OC)c2)cc1OC	4.78% (active)	3.5% (active)	19.5% (inactive)	60.5% (inactive)	61.9% (inactive)	97.8% (inactive)	10.1% (inactive)	3.9% (active)	31.5% (inactive)	71.7% (inactive)	35.8% (inactive)	14.8% (inactive)	12.2% (inactive)	4.43% (active)	4.02% (active)	-74.8% (active)	21.9% (inactive)	-4.31% (active)
CC(C)CCN(CCC(C)C)CC(=O)Nc1ccc(S(=O)(=O)c2ccc(NC(=O)CN(CCC(C)C)CCC(C)C)cc2)cc1	3.98% (active)	-22.4% (active)	21.8% (inactive)	54.3% (inactive)	73.7% (inactive)	84.3% (inactive)	12.1% (inactive)	22.7% (inactive)	65.3% (inactive)	59.3% (inactive)	52.7% (inactive)	42.2% (inactive)	65.7% (inactive)	-1.98% (active)	15.3% (inactive)	-54.2% (active)	95.8% (inactive)	54.5% (inactive)
CCc1cc(Cl)c(OC)c(C(=O)NCC2CCCN2CC)c1O (stereo unspecified)	81.6% (inactive)	95.8% (inactive)	92.5% (inactive)	88.2% (inactive)	86.5% (inactive)	79.9% (inactive)	98.4% (inactive)	100% (inactive)	88.7% (inactive)	94.2% (inactive)	80.9% (inactive)	89.2% (inactive)	92.7% (inactive)	91.7% (inactive)	95.8% (inactive)	88.5% (inactive)	96.4% (inactive)	101% (inactive)
COc1cc(/C=C/c2cc(/C=C/c3ccc(O)c(OC)c3)n(C(=O)Nc3ccccc3Cl)n2)ccc1O	-17.7% (active)	-22.3% (active)	1.5% (active)	13.2% (inactive)	6.59% (active)	-33.3% (active)	-6.58% (active)	-26.8% (active)	-4.71% (active)	20.8% (inactive)	4.55% (active)	-26.4% (active)	4.08% (active)	6.99% (active)	4.41% (active)	1.16% (active)	2.83% (active)	0.0939% (active)
